# Screening results (PubChem BioAssay)
# EP2 modulator = modulates human prostaglandin E2 receptor EP2 signaling; 0.83% of 260,000 active; EP2-expressing cells, cAMP HTRF FRET, PGE2 co-stimulation; induction, % at 25 µM; P43116;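 active = compounds whose cAMP rise, as percent of the full-agonist control response, exceeds 60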;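 note: rat C6 glioma line stably carrying human EP2 under a CMV promoter; the protocol text gives 20 µM as final concentration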
# CHT inh = human CHT choline transport inhibition | 0.86% of 310,000 active | Q9GZV3 | AID 488975 | CHT-expressing cells, membrane potential dye, choline response; stronger effect = lower value | B-score at 10 µM;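 active = B-score over 3 SD under the library average, and starting fluorescence ratio not unusually high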;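 note: choline stimulus applied at its EC90 after an EC20 pre-addition; B-score computed on integrated fluorescence ratio after choline addition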
# Target sequence (Q9GZV3 whole entry, looked up): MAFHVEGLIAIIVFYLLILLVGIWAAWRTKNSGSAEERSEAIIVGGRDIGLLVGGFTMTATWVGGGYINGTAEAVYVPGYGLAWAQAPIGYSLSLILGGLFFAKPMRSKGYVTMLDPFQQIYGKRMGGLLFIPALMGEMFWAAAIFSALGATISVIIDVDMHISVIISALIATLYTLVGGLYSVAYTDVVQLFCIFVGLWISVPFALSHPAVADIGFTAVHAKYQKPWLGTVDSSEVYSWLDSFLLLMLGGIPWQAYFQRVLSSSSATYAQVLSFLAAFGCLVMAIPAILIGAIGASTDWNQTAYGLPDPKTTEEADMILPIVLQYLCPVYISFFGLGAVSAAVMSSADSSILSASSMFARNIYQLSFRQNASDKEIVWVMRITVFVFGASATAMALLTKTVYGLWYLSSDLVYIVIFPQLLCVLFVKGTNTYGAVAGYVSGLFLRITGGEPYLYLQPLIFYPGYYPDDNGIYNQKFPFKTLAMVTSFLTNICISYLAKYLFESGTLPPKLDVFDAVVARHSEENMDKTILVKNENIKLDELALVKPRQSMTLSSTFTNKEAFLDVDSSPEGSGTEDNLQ
# PGE2 EP2 inh = blocks the human prostaglandin E2 receptor EP2; P43116; C6 glioma cells expressing human EP2, cAMP TR-FRET; cells stimulated with saturating PGE2; inhibition, % at 25 µM; 0.52% of 260,000 active; AID 1422;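 active = percent inhibition above 40 after rounding to a whole number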;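 note: rat C6 glioma host cells with rolipram phosphodiesterase inhibitor present; the protocol text gives 20 µM as final concentration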
# CHT allo act = allosteric activators of human choline transporter CHT | B-score at 10 µM | 0.49% of 310,000 active | CHT-expressing cells, membrane potential dye, choline EC20; stronger effect = higher value; LV-AA mutant CHT in HEK293 cells | Q9GZV3 | AID 488977;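 active = initial fluorescence not abnormally high and integrated response B-score, plate-corrected, over 3 SD above library mean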
# CHT block conf = confirmation of human choline transporter CHT inhibitors | CHT activity remaining % of control (stronger effect = lower value), % at 10 µM | 70% of 2,400 active | CHT-expressing cells, choline membrane potential dye; LV-to-AA substituted CHT, HEK293 cells | shares compounds with CHT inh;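 active = choline transporter activity left, mean of duplicates at 10 µM, below buffer-only control mean minus 3 SD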;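 note: depolarization triggered by choline at its EC90 following an EC20 pre-addition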
# HEK293 CHT ctr = counter-screen for CHT inhibitors: effect in parental HEK293 cells. membrane potential dye, choline response; active = decrease or increase beyond buffer ±3SD. shares compounds with CHT inh. 4% of 2,400 active. membrane potential ratio readout (active if shifted either direction beyond buffer ±3SD; no single direction) at 10 µM;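 note: parental cells lack the transporter so any hit is non-specific; ratio is peak minus trough fluorescence over baseline after EC90 choline challenge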
# Hits are given with their value; 0 = inactive; - = not tested or not shown. Sampled rows, rich in hits. Any-hit rate of the full collection: about 2.1%.
SMILES,EP2 modulator,CHT inh,PGE2 EP2 inh,CHT allo act,CHT block conf,HEK293 CHT ctr
CC(=O)N/N=C/c1c(C)[nH]n(-c2ccccc2)c1=O,0,-5.8,0,0,0,0
CCOC(=O)Cn1c(S(=O)(=O)Cc2ccc(F)cc2)nc(-c2ccccc2)c1-c1ccccc1,0,0,0,0,-,-
Cc1csc2c(N3CCN(C(=S)Nc4ccc(C(F)(F)F)cc4)CC3)ncnc12,0,-6.2,0,0,55%,0
O=C(NCCn1cccn1)c1ccc(OC2CCN(C(=O)C3CC3)CC2)cc1,0,-10.5,0,0,0,0
CC(C)COc1nc2ccccc2nc1N1CCN(C)CC1,-,-6,-,0,41%,0
CCc1nn(CC(=O)NCCc2cccc(OC)c2)c(=O)c2cc3sccc3n12,0,-,-,-,-,-
CN1C(=O)CC(c2ccccc2)CC1=O,-,-13,-,0,0,0
CC(C)Sc1nc2c(c(=O)[nH]1)C(c1cccs1)C1=C(CC(C)(C)CC1=O)N2 (stereo unspecified),0,-5.8,0,0,0,0
Cc1cc(C)c2c(NC/C=C/c3ccccc3)n[nH]c2n1,0,-,0,-,-,-
O=C(c1cn(-c2ccccc2)nc1-c1ccc(Cl)cc1)N1CCOCC1,0,-5.6,0,0,59%,0
O=c1[nH]c(-c2ccccc2O)nc2c1oc1ccccc12,0,-,0,-,-,-
C=CC[N+]1(CC#Cc2cccc3ccccc23)CCOCC1,0,-,0,-,-,-
Cc1nnsc1C(=O)NC1(c2ccc(F)cc2)CCCC1,0,-,0,-,-,-
NCCCn1c(C(=O)c2cc(Cl)c(N)c(Cl)c2)c2ccc(C(F)(F)F)cc2[n+]1[O-],-,-8.2,-,0,14%,0
COc1ccc(C(=O)CSc2nnc(-c3c[nH]c4ccccc34)o2)cc1,0,-,0,-,-,-
COc1ccc2nc(-c3ccccc3)nc(SCC(N)=O)c2c1,0,-,0,-,-,-
Cc1nc2cc(-c3cccc(F)c3)nn2c(NCC(C)(C)CN(C)C)c1C,0,-,0,-,-,-
O=C(Nc1cccc(-c2nc3ccccc3o2)c1)c1cccnc1,0,0,0,0,-,-
COc1ccc(-c2nc(NC3=NCCCCC3)sc2C)cc1,0,0,0,0,-,-
Cc1nc2sccn2c1CN(CCCN(C)C)Cc1ccco1,0,-,0,-,-,-
CCCn1c(SCC(=O)Nc2ccc(C(C)=O)cc2)nnc1-c1ccoc1C,0,-,0,-,-,-
COc1ccccc1NC(=O)c1ccc(C(=O)c2ccccc2)o1,0,-5,0,0,0,0
Cc1ccc(Nc2c3c(nc4ncnn24)CC(C)CC3)cc1 (stereo unspecified),0,-5.8,0,0,0,0
O=C(CSc1ccc(-c2nc3ccccc3[nH]2)cn1)Nc1ccc(S(=O)(=O)NC2CC2)cc1,0,-5.72,0,0,0,0
O=C(c1cccc(OC2CCN(Cc3ccc(F)cc3Cl)CC2)c1)N1CCCC1,-,-5.4,-,0,36%,0
SMILES,EP2 modulator,CHT inh,PGE2 EP2 inh,CHT allo act,CHT block conf,HEK293 CHT ctr
CCOC(=O)C1CCN(C(=O)COc2cc(C)c(Br)cc2C)CC1,0,-6.5,0,0,0,0
O=C(Nc1ccccc1)c1ccc(=O)n(Cc2ccc(F)c(F)c2)c1,0,-6.4,0,0,0,0
COc1ccc(-n2c(C)c(C(C)=O)c(C(C)=O)c2C)c(OC)c1,0,-,0,-,-,-
Nc1ccc(N2CCCC2)c2nonc12,0,-,0,-,-,-
CCn1cc(/C=C(\NC(=O)c2ccccc2F)C(=O)N2CCOCC2)c2ccccc21,-,-5.1,-,0,46%,0
Cc1[nH]nc2c1-c1nc3ccccc3nc1C(C)(C)C2,0,-4.97,0,0,0,0
NC(=O)c1ccc(NCCc2ccccc2)c([N+](=O)[O-])c1,0,-5,0,0,0,0
CC12CCC(C)(c3nc4ccccc4nc31)C2(C)C,0,0,0,0,-,-
CC(C)(C)c1ccc(S(=O)(=O)NCCN2CCOCC2)cc1,0,-,0,-,-,-
CCCCN(CCCC)S(=O)(=O)c1ccc(NC(=O)c2ccc([N+](=O)[O-])cc2Cl)cc1,0,-6.2,0,0,70%,0
O=C1C=C(c2ccccc2)C(O)(c2ccccc2)C1 (stereo unspecified),0,0,0,0,-,-
Cc1ccc(C2C(C#N)=C(N)Oc3n[nH]c(-c4cc(C)sc4C)c32)s1 (stereo unspecified),0,-,0,-,-,-
Cc1cc([N+](=O)[O-])c(C(C)(C)C)cc1N,0,0,0,0,-,-
O=C(N/C(=C\c1ccc(Br)cc1)C(=O)N1CCOCC1)c1ccccc1Cl,-,-5.6,-,0,0,0
CCN1CCN(c2oc(COc3ccc(Cl)cc3)nc2C#N)CC1,0,0,0,0,-,-
CN1CCN(c2nc(-c3ccc(C(C)(C)C)cc3)nc3ccccc23)CC1,-,0,-,0,-,-
CC(C)c1c(C(=O)N/N=C/c2cccc(OCc3ccc(F)cc3)c2)nnn1-c1nonc1N,-,-6.63,-,0,68.0%,0
COc1ccc(C2NC(=O)C(=O)/C2=C(\O)c2ccccc2)cc1OC (stereo unspecified),0,-,0,-,-,-
O=C1Nc2ccc(F)cc2C12Nc1ccccc1-c1nnc(SCc3ccccc3Cl)nc1O2 (stereo unspecified),0,-6.1,0,0,0,0
CC(NC(=O)C1c2ccccc2Oc2ccccc21)C1CCCO1 (stereo unspecified),0,-5.7,0,0,68%,0
CSc1nc(Nc2ccc(Cl)cc2)c(C#N)c(=O)[nH]1,-,-6.1,-,0,0,0
Cc1cc(C(=O)CSc2n[nH]c(N)n2)c(C)n1-c1cc(F)ccc1F,0,-7.1,0,0,52%,0
Cc1[nH]n(-c2cccc(Cl)c2)c(=O)c1-c1ccccc1,0,-6.12,0,0,67.5%,0
Cc1occc1-c1nn(CC(=O)N2C(C)CCCC2C)c(=O)o1 (stereo unspecified),0,-,-,-,-,-
COc1ccc2c(c1OC)C(=O)N1c3ccccc3C(=O)N(c3ccccc3)C21 (stereo unspecified),0,-8.53,0,0,0,0
SMILES,EP2 modulator,CHT inh,PGE2 EP2 inh,CHT allo act,CHT block conf,HEK293 CHT ctr
Cc1cccc(-c2nc(CN3CCCC(C(=O)NC4CCCC4)C3)c(C)o2)c1 (stereo unspecified),0,-5.1,0,0,0,0
CC(=O)NN1C(=O)c2ccc(Oc3cccc([N+](=O)[O-])c3)cc2C1=O,0,-8.3,0,0,23.0%,0
CC1CCCCC1NC(=O)COn1nnc2ccc(Cl)cc21 (stereo unspecified),0,0,0,0,-,-
CSCCNC(=O)c1ccc(OC2CCN(CCc3ccccc3)CC2)cc1,0,-5.23,0,0,46.4%,4.78
CCn1cc(/C=C(\NC(=O)c2ccccc2F)C(=O)NCCCn2ccnc2)c2ccccc21,-,-7.2,-,0,28%,0
CCc1ccccc1NC(=O)CSc1nnc(-c2ccoc2C)n1Cc1ccco1,0,-,0,-,-,-
